What was measured:
[1] = target: T1, Ephrin type-B receptor 2 (Homo sapiens) (UniProt P29323); conditions: at 1 µM
T1 sequence (whole entry): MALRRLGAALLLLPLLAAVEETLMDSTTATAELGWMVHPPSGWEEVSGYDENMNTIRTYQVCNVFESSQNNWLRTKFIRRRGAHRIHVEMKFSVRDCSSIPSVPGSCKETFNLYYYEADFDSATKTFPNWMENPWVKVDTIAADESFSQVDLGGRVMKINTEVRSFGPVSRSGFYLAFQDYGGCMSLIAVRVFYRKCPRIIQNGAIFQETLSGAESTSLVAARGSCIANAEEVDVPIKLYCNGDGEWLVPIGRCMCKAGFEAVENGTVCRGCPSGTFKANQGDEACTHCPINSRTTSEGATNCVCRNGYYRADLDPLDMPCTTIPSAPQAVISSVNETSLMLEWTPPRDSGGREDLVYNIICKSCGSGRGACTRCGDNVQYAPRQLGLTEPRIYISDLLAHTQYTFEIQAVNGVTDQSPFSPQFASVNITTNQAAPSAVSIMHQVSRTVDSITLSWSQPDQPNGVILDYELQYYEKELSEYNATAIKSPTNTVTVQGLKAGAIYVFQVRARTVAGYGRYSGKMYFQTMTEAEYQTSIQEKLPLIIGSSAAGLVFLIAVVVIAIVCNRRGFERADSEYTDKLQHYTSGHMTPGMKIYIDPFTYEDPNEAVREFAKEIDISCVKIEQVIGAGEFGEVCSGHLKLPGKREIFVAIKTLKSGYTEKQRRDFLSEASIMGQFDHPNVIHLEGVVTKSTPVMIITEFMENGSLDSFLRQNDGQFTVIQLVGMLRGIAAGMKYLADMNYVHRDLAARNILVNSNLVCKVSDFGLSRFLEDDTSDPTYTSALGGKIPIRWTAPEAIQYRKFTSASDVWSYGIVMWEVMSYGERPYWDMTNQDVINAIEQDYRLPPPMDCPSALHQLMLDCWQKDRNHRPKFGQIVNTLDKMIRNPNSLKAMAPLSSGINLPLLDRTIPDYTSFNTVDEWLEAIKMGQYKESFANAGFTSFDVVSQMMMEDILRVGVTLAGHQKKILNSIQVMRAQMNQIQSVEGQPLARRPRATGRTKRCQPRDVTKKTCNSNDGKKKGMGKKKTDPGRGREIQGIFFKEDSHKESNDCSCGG

[2] = target: T2, Ephrin type-B receptor 3 (Homo sapiens) (UniProt P54753); conditions: at 0.1 µM
T2 sequence (whole entry): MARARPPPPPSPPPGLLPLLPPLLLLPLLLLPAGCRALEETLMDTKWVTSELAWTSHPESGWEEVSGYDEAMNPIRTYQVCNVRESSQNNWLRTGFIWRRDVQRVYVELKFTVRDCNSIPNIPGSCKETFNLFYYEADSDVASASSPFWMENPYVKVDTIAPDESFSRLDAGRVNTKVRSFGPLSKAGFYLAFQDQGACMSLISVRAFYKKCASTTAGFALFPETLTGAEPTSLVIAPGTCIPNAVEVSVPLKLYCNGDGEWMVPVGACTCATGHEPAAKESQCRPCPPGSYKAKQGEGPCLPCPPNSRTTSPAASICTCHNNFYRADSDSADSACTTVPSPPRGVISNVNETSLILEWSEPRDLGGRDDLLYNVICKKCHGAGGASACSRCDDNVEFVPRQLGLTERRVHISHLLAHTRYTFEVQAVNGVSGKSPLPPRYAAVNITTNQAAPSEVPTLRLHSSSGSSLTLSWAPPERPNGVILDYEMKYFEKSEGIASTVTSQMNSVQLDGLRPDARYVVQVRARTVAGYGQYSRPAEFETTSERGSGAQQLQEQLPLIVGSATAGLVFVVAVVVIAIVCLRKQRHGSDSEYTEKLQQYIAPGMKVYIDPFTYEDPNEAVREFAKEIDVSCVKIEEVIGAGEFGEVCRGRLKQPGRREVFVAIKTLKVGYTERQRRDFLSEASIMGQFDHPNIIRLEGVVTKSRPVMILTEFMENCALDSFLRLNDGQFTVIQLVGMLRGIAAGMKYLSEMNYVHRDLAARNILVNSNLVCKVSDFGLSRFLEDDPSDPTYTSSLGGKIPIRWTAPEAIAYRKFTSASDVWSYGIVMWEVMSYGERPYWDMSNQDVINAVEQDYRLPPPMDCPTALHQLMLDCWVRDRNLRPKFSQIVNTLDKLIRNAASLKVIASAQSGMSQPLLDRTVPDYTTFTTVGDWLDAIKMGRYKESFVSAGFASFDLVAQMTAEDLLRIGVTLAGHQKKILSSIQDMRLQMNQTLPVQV

[3] = target: T2, Ephrin type-B receptor 3 (Homo sapiens); conditions: at 1 µM
[4] = target: T3, Ephrin type-B receptor 4 (Homo sapiens) (UniProt P54760); conditions: at 0.1 µM
T3 sequence (whole entry): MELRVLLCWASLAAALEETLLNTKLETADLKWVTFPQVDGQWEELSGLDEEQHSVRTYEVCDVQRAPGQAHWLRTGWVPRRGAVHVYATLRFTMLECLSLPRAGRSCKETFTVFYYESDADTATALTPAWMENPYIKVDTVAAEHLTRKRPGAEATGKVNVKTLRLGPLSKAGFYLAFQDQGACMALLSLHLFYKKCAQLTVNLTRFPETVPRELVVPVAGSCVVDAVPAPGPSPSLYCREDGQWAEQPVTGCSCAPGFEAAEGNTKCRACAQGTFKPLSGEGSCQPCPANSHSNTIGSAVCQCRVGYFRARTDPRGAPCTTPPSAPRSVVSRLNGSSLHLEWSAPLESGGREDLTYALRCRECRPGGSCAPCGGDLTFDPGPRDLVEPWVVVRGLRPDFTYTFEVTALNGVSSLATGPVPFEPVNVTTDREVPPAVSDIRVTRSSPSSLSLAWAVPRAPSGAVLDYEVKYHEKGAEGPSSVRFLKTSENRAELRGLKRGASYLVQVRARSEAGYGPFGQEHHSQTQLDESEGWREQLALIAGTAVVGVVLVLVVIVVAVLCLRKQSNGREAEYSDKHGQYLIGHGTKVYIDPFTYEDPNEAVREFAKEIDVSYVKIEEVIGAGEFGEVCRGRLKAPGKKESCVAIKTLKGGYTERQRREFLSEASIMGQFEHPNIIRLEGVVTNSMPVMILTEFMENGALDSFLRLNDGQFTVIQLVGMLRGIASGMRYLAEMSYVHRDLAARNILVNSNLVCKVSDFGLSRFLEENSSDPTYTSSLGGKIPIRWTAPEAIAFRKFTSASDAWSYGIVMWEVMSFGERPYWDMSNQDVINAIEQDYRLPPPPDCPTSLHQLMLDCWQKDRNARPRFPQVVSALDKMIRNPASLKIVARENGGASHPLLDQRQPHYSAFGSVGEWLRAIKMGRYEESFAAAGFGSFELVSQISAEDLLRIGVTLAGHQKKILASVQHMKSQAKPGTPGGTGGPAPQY

[5] = target: T3, Ephrin type-B receptor 4 (Homo sapiens); conditions: at 1 µM
[6] = target: Receptor tyrosine-protein kinase erbB-2 (Homo sapiens) (UniProt P04626); conditions: at 0.1 µM
[7] = target: Receptor tyrosine-protein kinase erbB-2 (Homo sapiens) (UniProt P04626); conditions: at 1 µM
[8] = target: Receptor tyrosine-protein kinase erbB-4 (Homo sapiens) (UniProt Q15303); conditions: at 0.1 µM
[9] = target: Receptor tyrosine-protein kinase erbB-4 (Homo sapiens) (UniProt Q15303); conditions: at 1 µM
[10] = target: Tyrosine-protein kinase Fer (Homo sapiens) (UniProt P16591); conditions: at 0.1 µM
[11] = target: Tyrosine-protein kinase Fer (Homo sapiens) (UniProt P16591); conditions: at 1 µM
[12] = target: Tyrosine-protein kinase Fes/Fps (Homo sapiens) (UniProt P07332); conditions: at 0.1 µM
[13] = target: Tyrosine-protein kinase Fes/Fps (Homo sapiens) (UniProt P07332); conditions: at 1 µM
[14] = target: Fibroblast growth factor receptor 1 (Homo sapiens) (UniProt P11362); conditions: at 0.1 µM
[15] = target: Fibroblast growth factor receptor 1 (Homo sapiens) (UniProt P11362); conditions: at 1 µM
[16] = target: Fibroblast growth factor receptor 2 (Homo sapiens) (UniProt P21802); conditions: at 0.1 µM
[17] = target: Fibroblast growth factor receptor 2 (Homo sapiens) (UniProt P21802); conditions: at 1 µM
[18] = target: Fibroblast growth factor receptor 3 (Homo sapiens) (UniProt P22607); conditions: at 0.1 µM
[19] = target: Fibroblast growth factor receptor 3 (Homo sapiens) (UniProt P22607); conditions: at 1 µM
[20] = target: Fibroblast growth factor receptor 4 (Homo sapiens) (UniProt P22455); conditions: at 0.1 µM;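 note: values are mean percent inhibition of FGFR4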

Fibroblast growth factor receptor 3 (Homo sapiens), sequence (P22607 23-806 limits assumed): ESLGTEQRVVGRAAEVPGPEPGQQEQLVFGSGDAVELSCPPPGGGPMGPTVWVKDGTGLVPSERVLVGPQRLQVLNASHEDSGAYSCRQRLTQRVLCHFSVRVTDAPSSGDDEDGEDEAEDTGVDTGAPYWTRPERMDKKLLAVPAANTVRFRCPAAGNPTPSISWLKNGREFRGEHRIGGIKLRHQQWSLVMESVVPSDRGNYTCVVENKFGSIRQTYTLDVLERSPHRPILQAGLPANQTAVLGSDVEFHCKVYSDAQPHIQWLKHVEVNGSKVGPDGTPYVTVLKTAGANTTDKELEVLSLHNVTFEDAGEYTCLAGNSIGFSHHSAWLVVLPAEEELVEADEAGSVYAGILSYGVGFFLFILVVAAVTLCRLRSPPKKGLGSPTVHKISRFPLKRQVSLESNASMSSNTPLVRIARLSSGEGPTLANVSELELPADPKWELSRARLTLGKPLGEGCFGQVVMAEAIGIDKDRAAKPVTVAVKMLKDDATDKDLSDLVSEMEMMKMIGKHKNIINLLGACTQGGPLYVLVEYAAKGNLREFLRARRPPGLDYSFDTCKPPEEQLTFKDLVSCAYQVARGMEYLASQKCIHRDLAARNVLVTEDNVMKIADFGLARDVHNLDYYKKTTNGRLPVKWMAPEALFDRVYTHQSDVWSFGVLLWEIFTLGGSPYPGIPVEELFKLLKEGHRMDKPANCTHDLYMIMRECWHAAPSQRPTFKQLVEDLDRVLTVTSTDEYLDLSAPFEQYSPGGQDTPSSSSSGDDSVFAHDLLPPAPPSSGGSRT
Receptor tyrosine-protein kinase erbB-4 (Homo sapiens), sequence (Q15303 whole entry): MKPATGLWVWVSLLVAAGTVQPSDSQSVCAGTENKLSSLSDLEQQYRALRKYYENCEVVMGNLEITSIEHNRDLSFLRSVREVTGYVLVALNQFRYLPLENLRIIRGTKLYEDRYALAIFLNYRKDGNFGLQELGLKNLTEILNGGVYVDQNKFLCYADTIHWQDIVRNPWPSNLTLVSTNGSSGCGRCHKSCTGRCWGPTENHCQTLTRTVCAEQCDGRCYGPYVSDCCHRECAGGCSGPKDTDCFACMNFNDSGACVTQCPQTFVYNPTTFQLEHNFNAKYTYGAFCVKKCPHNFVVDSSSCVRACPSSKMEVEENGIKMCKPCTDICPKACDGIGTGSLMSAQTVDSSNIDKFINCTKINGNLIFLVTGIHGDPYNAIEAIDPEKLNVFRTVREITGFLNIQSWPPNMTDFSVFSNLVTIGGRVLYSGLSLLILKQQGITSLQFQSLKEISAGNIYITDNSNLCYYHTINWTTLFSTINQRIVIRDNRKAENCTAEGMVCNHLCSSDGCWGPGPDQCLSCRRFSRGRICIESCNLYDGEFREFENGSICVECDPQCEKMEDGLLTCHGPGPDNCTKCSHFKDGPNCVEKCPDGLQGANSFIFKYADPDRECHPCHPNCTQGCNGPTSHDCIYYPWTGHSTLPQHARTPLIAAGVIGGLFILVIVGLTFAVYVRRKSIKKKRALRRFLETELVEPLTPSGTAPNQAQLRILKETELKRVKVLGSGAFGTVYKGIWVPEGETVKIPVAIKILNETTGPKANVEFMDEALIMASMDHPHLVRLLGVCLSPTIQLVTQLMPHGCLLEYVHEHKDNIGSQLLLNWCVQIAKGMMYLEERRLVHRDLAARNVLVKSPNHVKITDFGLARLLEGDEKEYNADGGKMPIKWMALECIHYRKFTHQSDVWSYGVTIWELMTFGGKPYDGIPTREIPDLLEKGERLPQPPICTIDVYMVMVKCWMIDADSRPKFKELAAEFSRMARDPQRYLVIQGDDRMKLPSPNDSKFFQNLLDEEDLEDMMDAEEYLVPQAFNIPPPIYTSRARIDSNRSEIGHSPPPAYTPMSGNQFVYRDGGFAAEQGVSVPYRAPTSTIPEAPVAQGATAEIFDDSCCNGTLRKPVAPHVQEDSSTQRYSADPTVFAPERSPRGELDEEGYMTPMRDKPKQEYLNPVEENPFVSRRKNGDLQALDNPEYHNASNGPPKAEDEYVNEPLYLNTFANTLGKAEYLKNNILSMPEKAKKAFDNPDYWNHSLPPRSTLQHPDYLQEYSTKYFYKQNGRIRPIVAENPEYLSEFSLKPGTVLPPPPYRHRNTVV
Receptor tyrosine-protein kinase erbB-2 (Homo sapiens), sequence (P04626 whole entry): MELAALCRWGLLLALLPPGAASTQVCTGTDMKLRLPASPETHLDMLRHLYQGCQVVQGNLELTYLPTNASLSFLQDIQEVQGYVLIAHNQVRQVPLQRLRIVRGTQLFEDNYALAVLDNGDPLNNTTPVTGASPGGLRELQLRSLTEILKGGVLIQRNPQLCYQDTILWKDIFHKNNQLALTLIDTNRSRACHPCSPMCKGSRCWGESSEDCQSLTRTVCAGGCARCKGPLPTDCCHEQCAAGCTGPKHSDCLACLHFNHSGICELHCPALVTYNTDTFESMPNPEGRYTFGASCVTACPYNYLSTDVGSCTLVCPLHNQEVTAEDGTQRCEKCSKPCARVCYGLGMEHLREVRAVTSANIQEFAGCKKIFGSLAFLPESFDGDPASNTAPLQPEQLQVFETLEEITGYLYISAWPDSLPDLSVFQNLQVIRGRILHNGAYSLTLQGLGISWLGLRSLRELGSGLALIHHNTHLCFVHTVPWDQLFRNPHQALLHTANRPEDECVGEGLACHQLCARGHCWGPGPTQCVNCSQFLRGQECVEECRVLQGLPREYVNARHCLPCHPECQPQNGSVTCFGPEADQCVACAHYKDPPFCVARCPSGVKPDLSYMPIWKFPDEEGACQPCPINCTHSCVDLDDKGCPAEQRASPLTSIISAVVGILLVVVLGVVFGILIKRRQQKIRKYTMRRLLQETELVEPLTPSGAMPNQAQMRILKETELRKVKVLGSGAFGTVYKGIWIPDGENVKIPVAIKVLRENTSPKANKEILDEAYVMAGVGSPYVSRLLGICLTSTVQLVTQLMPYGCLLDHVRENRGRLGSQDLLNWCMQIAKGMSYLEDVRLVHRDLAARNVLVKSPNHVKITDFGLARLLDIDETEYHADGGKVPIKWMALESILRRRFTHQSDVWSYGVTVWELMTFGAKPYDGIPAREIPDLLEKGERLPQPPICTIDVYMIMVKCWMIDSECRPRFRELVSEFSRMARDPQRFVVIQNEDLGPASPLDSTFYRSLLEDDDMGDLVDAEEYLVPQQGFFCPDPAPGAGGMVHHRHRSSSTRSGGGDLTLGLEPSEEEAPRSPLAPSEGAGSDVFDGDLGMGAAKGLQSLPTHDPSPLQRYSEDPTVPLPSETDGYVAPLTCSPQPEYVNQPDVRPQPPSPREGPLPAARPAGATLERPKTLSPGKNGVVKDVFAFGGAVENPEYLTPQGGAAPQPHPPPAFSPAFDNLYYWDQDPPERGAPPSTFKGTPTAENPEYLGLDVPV
Fibroblast growth factor receptor 2 (Homo sapiens), sequence (P21802 22-821 limits assumed): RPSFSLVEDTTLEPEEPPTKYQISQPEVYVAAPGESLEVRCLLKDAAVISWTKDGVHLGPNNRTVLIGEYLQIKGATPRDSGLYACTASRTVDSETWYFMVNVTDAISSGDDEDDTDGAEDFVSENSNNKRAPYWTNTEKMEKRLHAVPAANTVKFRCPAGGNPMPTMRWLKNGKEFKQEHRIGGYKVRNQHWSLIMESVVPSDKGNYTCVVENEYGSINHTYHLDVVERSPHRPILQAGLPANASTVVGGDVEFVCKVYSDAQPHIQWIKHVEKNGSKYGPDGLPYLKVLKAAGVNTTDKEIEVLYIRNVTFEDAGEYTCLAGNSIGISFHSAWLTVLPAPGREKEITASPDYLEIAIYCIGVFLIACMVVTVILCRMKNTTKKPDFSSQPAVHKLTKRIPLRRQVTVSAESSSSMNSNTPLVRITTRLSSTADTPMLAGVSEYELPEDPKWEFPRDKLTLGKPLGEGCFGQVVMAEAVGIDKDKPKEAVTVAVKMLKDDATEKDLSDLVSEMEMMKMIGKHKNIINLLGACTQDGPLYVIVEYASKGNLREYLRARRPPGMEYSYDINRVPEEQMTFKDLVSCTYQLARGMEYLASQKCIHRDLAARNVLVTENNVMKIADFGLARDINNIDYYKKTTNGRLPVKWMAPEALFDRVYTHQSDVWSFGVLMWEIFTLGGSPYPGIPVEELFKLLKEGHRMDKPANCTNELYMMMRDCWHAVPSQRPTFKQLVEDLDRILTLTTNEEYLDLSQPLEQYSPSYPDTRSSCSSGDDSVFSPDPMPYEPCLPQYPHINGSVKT
Tyrosine-protein kinase Fer (Homo sapiens), sequence (P16591 whole entry, looked up): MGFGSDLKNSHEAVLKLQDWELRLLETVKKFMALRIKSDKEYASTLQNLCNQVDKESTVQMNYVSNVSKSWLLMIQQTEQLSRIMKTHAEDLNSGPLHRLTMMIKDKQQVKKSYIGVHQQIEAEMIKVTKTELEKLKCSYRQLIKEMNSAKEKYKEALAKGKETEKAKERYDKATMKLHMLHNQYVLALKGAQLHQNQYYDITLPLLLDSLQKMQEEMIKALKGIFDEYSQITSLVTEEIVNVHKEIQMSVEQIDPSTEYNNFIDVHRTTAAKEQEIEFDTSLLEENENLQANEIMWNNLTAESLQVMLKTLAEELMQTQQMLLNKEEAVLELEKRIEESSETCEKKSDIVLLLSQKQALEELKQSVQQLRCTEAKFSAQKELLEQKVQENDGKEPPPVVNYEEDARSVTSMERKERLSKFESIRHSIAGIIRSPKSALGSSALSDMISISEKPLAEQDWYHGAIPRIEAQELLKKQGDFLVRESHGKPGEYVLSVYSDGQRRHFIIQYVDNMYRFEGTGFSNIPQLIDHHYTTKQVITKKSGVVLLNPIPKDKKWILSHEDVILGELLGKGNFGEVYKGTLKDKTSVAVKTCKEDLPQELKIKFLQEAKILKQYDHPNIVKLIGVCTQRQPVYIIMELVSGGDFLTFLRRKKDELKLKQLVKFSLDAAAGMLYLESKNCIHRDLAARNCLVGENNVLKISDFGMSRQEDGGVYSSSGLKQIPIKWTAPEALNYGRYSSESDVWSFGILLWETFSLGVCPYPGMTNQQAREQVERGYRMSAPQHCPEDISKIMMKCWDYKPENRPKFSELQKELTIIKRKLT

Structure (SMILES)	inhibition [1] [%]	inhibition [2] [%]	inhibition [3] [%]	inhibition [4] [%]	inhibition [5] [%]	inhibition [6] [%]	inhibition [7] [%]	inhibition [8] [%]	inhibition [9] [%]	inhibition [10] [%]	inhibition [11] [%]	inhibition [12] [%]	inhibition [13] [%]	inhibition [14] [%]	inhibition [15] [%]	inhibition [16] [%]	inhibition [17] [%]	inhibition [18] [%]	inhibition [19] [%]	inhibition [20] [%]
COc1cccc(-c2c[nH]c3c(N/N=C/c4ccncc4)ncnc23)c1	25.9	3.32	-5.7	3.21	13.5	0.26	2.47	8.94	21.9	4.27	8.57	1.82	2.81	0.74	6.34	1.79	9.49	4.63	8.05	4.93
CCn1c(-c2nonc2N)nc2c(C#CC(C)(C)O)nc(OC[C@H](N)c3ccccc3)cc21	0.23	0.72	1.06	1.68	1.24	0.79	3.43	6.48	28.9	2.98	7.41	4.38	7.88	4.14	2.91	4.95	4.18	9.04	3.32	3.89
COc1cc(/C=N/Nc2ncnc3[nH]ncc23)ccc1O	38.7	3.99	5.19	5.34	20.9	2.03	4.08	13.4	21.1	3.03	14.3	2.22	7.19	1.55	7.94	4.76	16.9	5.91	19	-1.95
COc1ccc2[nH]c3c4[nH]c5ccc(OC)cc5c4c4c(c3c2c1)C(=O)NC4=O	17.6	0.84	-4.62	-0.01	4.21	1.76	5.83	14.5	45.9	29.1	67.7	3.43	10.4	1.76	3.2	4.75	16.4	7.7	15.2	2.26
COC(=O)Nc1nc2ccc(S(=O)(=O)c3ccc(NC(=O)Nc4cc(C(F)(F)F)ccc4F)cc3)cc2[nH]1	14.7	5.22	0.8	2.15	3.46	0.46	-2.51	9.54	12.2	3.79	2.04	2.47	2.5	3.55	2.11	2.63	7.81	4.85	4.38	-1.95
CCCN1CCC(c2ccc(Nc3nc(Nc4cc(F)ccc4C(N)=O)c4cc[nH]c4n3)c(OC)c2)CC1	8.57	7.06	2.33	3.08	2.91	5.68	12.9	34.8	76.3	77	82.4	62.5	80.5	2.31	2.41	3.25	6.48	3.99	1.74	-5.38
CCNC(=O)O[C@H]1CN[C@H](C#Cc2cc3ncnc(Nc4ccc(OCc5cccc(F)c5)c(Cl)c4)c3s2)C1	4.8	3.91	5.16	3.25	4.36	8.63	60.4	94.2	101	4.88	-0.34	2.67	3.23	3.91	4.51	2.71	4.31	4.87	4.14	1.14
CCn1c(-c2nonc2N)nc2c(C#CC(C)(C)O)ncc(OC3CCNCC3)c21	4.11	3.01	4.06	1.92	1.63	5.64	3.93	5.65	10.3	-0.68	3.91	2.9	5.88	1.54	-4.66	9.23	11.4	7.92	2.73	6.43
COc1cccc(-n2ncc3c(N/N=C/c4ccc(F)cc4)ncnc32)c1	11.3	4.19	3.79	1.79	3.45	2.86	4.41	10.8	11.2	2.73	4.95	2.58	3.42	2.86	-0.23	6.26	8.02	6.59	6.78	-0.12
CS(=O)(=O)CCNCc1coc(-c2ccc3ncnc(Nc4ccc(OCc5ccccc5)cc4)c3c2)c1	7.45	3.83	4.34	2.88	4.04	6.1	59	55.3	94.1	-0.6	1.36	2.79	3.78	3.21	2.53	3.27	4.29	5.11	3.99	4.22
CC(C)COC(=O)c1ccc2c(c1)/C(=C/Nc1ccc(S(N)(=O)=O)cc1)C(=O)N2	-4.93	0.34	-4.87	-1.38	1.51	-2.55	-0.17	-2.58	-2.34	0.76	11.1	-0.89	-0.27	0.13	4.86	-0.6	17.3	0.1	10.8	4.93
COC(=O)c1sc(-n2cnc3cc(OC)c(OC)cc32)cc1OCc1ccccc1C(F)(F)F	10.3	7.34	6.47	2.86	3.16	3.29	-2.49	8.62	11	1.07	4.19	3.47	3.74	3.22	12.9	3.5	23	6.13	13.9	-3.87
Cc1ccc2c(-c3ccnc(Nc4ccccc4)n3)c(-c3ccc(F)cc3)nn2n1	70.6	6.49	11.4	12.9	56.9	3.68	32.3	67.3	88.7	0.47	8.06	2.61	5.64	9.59	10.9	7.81	13	6.27	8.54	1.19

Reference: ChEMBL document CHEMBL1961873, “Compounds: GSK PKIS; Assays: Nanosyn kinase panel” (2012)
